The results in this text go back to PubChem BioAssay AID463173 (ICCB-Longwood Screening Facility, Harvard Medical School, 2010).

Among all 52,000 compounds or so, about 1,700 (3.3%) were called active. The full list was thinned out, with actives kept by preference. Unmarked numbers belong to inactive results. Cut-off read from the data, not from the text of the source: active = survival mostly below about 52% (no sharp cut-off); inactive = mostly above about 56%.

The assay has as its system Wild type. Put plainly: S. aureus survival, RN4220 and DeltatarO strains – OD600, teichoic acid synthesis inhibitors, primary screen (AID 463173). The settings on record: S. aureus RN4220 wild type/DeltatarO growth, OD600, 18 h, hits give low values, screened at 18.75 µg/mL (by protocol).
`CCOc1cc(C2c3c(-c4ccc(Br)cc4)n[nH]c3C(=O)N2c2ccc(Cl)cc2)ccc1O` (stereo unspecified): the survival was 42%.
With `O=C(CN1CCC(O)(c2ccccc2)CC1)NC1CCCCC1`, the survival was 111%.
Regarding `CCOc1cccc2cc(-c3nc4sc5c(c4c(=O)[nH]3)CCC(C)C5)c(=O)oc12` (stereo unspecified), the survival is 119%.
On to `CC(=O)Nc1ccc(NC(=O)c2cc3c(=O)n(Cc4cccnc4)ccc3nc2C)cc1`, for which the survival was 65%.
With `CCc1ccc(OCC(=O)Nc2ccc3c(c2)c2ccccc2n3CC)cc1`, the survival was 69%.
Turning to `CC(C)Oc1ccc(CNC(=O)Cc2ccc(NC(=O)N3CCSc4ncccc43)cc2)cc1`, the survival is 73%.
Regarding `COc1ccc(-c2cc(C(F)(F)F)nc(SCCC(=O)N3CCN(C)CC3)n2)cc1`, the survival is 108%.
As for `COc1cc2c(cc1OC)C(COc1ccc(F)cc1)N(C(=O)c1ccc(S(=O)(=O)N3CCCC3)cc1)CC2` (stereo unspecified), the survival was 88%.
As for `Cc1ccc(-c2nc3ccccn3c2Nc2ccc3c(c2)OCCO3)o1`, the survival was 62%.
For `CSc1nc2sc3c(c2c(=O)n1-c1ccc(C)cc1)CCCC3`, the survival was 51%.
Consider `Clc1ccccc1C(c1nnnn1Cc1ccco1)N1CCN(Cc2ccco2)CC1` (stereo unspecified), for which the survival is 111%.
Consider `O=C1CC(c2ccccc2)Sc2ccccc2N1Cc1ccccc1F` (stereo unspecified), for which the survival is 96%.
Next, `CCc1nnc2c(N3CCN(c4cc(Cl)ccc4C)CC3)nc3ccccc3n12`: -6% (active); `COc1ccccc1OCCn1cc(C(=O)c2cccs2)c2ccccc21`: 102%; `COc1ccc(Cc2nc3ccccc3n2Cc2ccccc2F)cc1`: 23% (active).
To `Cc1cc(C)cc(NC(=O)c2ccc3c(c2)nnn3C2CCCC2)c1` belongs 121%; to `CC1CCc2onc(C(=O)N3CCN(c4cccc(Cl)c4)CC3)c2C1` (stereo unspecified), 88%; to `O=C(c1ccc(F)cc1)n1nc(-c2ccc(Cl)cc2)nc1NCc1ccco1`, 76%.
Consider `Cc1ccc(F)cc1NC(=O)c1ccc(Cn2nc(N3CCN(c4ccccc4)CC3)ccc2=O)o1`, for which the survival was 127%.
Regarding `CCCc1nn2c(=O)cc(COC(=O)c3ccc(NC(=O)COc4ccccc4)cc3)nc2s1`, the survival was 83%.
Regarding `O=C(COCc1cc(-c2cccs2)on1)N1CCN(c2ccccc2)CC1`, the survival is 68%.
On to `CC(=O)c1ccc(Nc2nc3ccccc3nc2-n2nc(C)cc2C)cc1`, for which the survival is 54%.
To `Cc1ccc(C)c(OCc2nc3ccccc3n2C)c1` belongs 85%; to `COc1ccc(Nc2ncnc3scc(-c4ccc(F)cc4)c23)cc1`, 79%; to `CCCCN(CCCNC(=O)CN1N=C(c2ccc(C)cc2)CCC1=O)c1ccccc1`, 101%.
For `CCn1c2ccccc2c2cc(CN3CCN(Cc4ccc(Br)cc4)CC3)ccc21`, the survival is 3% (active).
Consider `CCCSc1nc2c([nH]c3ccccc32)c(=O)n1C`, for which the survival is 87%.
Take `CCOC(=O)c1cnc2c(C)cc(C)cc2c1Nc1ccc(N2CCOCC2)cc1`: the survival is 15%.
To `CCCCCn1c(=O)[nH]c2cc(C(=O)Nc3ccc(OC)c(OC)c3)ccc2c1=O` belongs 74%; to `CCN(C(=O)CSc1nc2ccccc2n1CC(=O)Nc1ccccc1C)c1ccccc1`, -6% (active); to `Cc1ccc(S(=O)(=O)Nc2cc3c(cc2C)n(C)c(=O)c(=O)n3C)cc1`, -4% (active).
On to `COC(=O)c1cc2oc(C)cc2n1Cc1c(C)cc(C)cc1C`, for which the survival was 33%.
Turning to `Cc1ccc(S(=O)(=O)c2nc(-c3ccccc3)oc2N2CCN(c3ccccc3)CC2)cc1`, the survival was 86%.
To `COc1ccc(-c2cc(C(=O)O)n(Cc3ccccc3)n2)cc1` belongs 63%; to `O=C(CCn1c(=O)c2sccc2n(Cc2ccc(F)cc2Cl)c1=O)NCc1ccc2c(c1)OCO2`, 92%; to `CCOC(=O)c1c(NC(=O)/C=C/c2ccc(OCC)cc2)sc2c1CCCC2`, 78%.
Turning to `Cn1nc(-c2ccc(N3CCCCC3)c(NC(=O)c3ccc(Cl)cc3)c2)c2ccccc2c1=O`, the survival was 80%.
For `CC(Sc1nc(-c2ccccc2)cc(C(F)(F)F)n1)C(=O)N1CCCC1` (stereo unspecified), the survival was 105%.
To `O=c1c(N2CCN(c3cccc(C(F)(F)F)c3)CC2)csc2ccc(Cl)cc12` belongs 74%.
Next, `CC(C)c1ccc(C2N=C(N)Nc3nc4ccccc4n32)cc1` (stereo unspecified): 93%; `Cc1ccccc1C(=O)Nc1sc2c(c1C(=O)O)CCC(C(C)(C)C)C2` (stereo unspecified): 6% (active); `COc1ccc(-c2nc(SCC(=O)Nc3ccc4c(c3)OCCO4)c(-c3ccc(F)cc3)[nH]2)cc1OC`: 62%.
With `COc1ccc(CNC(=O)c2cccn2-c2nnc(N3CCCCC3)s2)c(OC)c1`, the survival was -2% (active).
With `Cc1ccc(OC(=O)c2cc(-c3ccc4c(c3)OCCO4)on2)cc1C`, the survival is -7% (active).
Next, `O=C(O)CCC(=O)N1CCc2cc(S(=O)(=O)NCc3ccc(F)cc3)ccc21`: 85%; `COC(=O)c1ccccc1NC(=O)CSc1nc2ccsc2c(=O)n1CCC(C)C`: 78%; `O=C(Cc1ccc(Cl)cc1)NC1CC(=O)N(c2ccc3c(c2)OCCO3)C1` (stereo unspecified): 58%.
In the case of `COCCCNC(=O)CSc1nc2c(sc3ccccc32)c(=O)n1CCc1ccccc1`, the survival is 64%.
In the case of `O=C1c2[nH]nc(-c3ccccc3O)c2C(c2ccccc2F)N1Cc1cccnc1` (stereo unspecified), the survival is 94%.
Next, `CCOC(=O)CC(NC(=O)CCc1c(C)nc2c(c1C)c(=O)n(C)c(=O)n2C)c1ccc(OCC)c(OC)c1` (stereo unspecified): 82%.
For the compound `Cc1ccc(NC(=O)c2ccccc2Br)c(C(=O)c2ccccc2)c1`, the survival was 25%.
For the compound `CCn1c2ccccc2c2cc(CN3CCN(Cc4ccccc4F)CC3)ccc21`, the survival is 4% (active).
Next, `COc1ccc(CCNc2ncnc3c2cnn3-c2ccc(C)cc2)cc1`: 71%.
For the compound `COc1cccc(OCc2nc3ccccc3n2CCOc2cccc(C)c2)c1`, the survival was 73%.
Turning to `COc1ccc(NC(=O)N2CCc3c([nH]c4ccc(OC)cc34)C2c2ccc(OC)cc2)cc1` (stereo unspecified), the survival was 93%.
As to `COc1ccccc1CNc1nc2ccccc2c2nc(-c3cccc(C)c3)nn12`, the survival was 9% (active).
Take `CC(C)c1ccc(NC(=O)c2ccc3oc(=O)c(S(=O)(=O)c4ccc(F)cc4)cc3c2)cc1`: the survival was 70%.
In the case of `CCc1ccc(NC(=O)CSc2nc3c(sc4ccccc43)c(=O)n2CCCOC(C)C)cc1`, the survival is 80%.
As to `Cc1ccccc1C(=O)Nc1sc2c(c1C(=O)N1CCC(C)CC1)CCC(C)C2` (stereo unspecified), the survival was 0% (active).
Turning to `COC(=O)c1ccn(-c2nc(-c3ccc(Cl)cc3)cc(C(F)(F)F)n2)n1`, the survival was 9% (active).
Next, `Cc1cc(NC(=O)c2oc3c(c2C)-c2[nH]ncc2CC3)ccc1Br`: 1% (active).
